Test results: PubChem BioAssay (NCI)
This is part of a sample that, as a whole, favours compounds with a hit. Of some 83,000 tested, about 20% had one in any assay.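 Negative percent growth values reflect cell death: -40 means 40% of the cells present at the start died, and -100 means all died.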 Unmarked numbers belong to inactive results. Active and inactive are the calls of the source. The calls were made as follows: active = growth percent below 10; inactive = the rest.

How the values were obtained:
Assay in all cases: NCI-60 one-dose screen, 48 h (100 = growth as untreated, 0 = no growth, -100 = all killed)
Details in all cases: 10 µM unless noted
SK-MEL-2 melanoma = test system: SK-MEL-2 melanoma
EKVX NSCLC = test system: EKVX NSCLC
SN12C renal = test system: SN12C renal
UO-31 renal = test system: UO-31 renal
TK-10 renal = test system: TK-10 renal
ACHN renal = test system: ACHN renal
CAKI-1 renal = test system: CAKI-1 renal
A498 renal = test system: A498 renal
CCRF-CEM leukemia = test system: CCRF-CEM leukemia
MOLT-4 leukemia = test system: MOLT-4 leukemia

Compound | growth (SK-MEL-2 melanoma) | growth (EKVX NSCLC) | growth (SN12C renal) | growth (UO-31 renal) | growth (TK-10 renal) | growth (ACHN renal) | growth (CAKI-1 renal) | growth (A498 renal) | growth (CCRF-CEM leukemia) | growth (MOLT-4 leukemia)
CSc1ncc(C)c(Nc2ccc(Cl)cc2)n1 | 103% | 77.4% | 102% | 76.4% | 95.6% | 103% | 91% | 88.5% | 96.5% | 82.5%
O=[N+]([O-])c1ccc2[nH]cc(-c3c4ccsc4cc4[nH]c5ccc([N+](=O)[O-])cc5c34)c2c1 | 2.1% (active) | 29% | 21.7% | 22.9% | 30.9% | 24.5% | 26.2% | -16.6% (active) | 7.42% (active) | 5.22% (active)
COc1cc(-c2ccc(N=Nc3c(O)c(C(=O)Nc4ccccc4OC)cc4ccccc34)c(OC)c2)ccc1N=Nc1c(O)c(C(=O)Nc2ccccc2OC)cc2ccccc12 | 101% | 96.4% | 98.6% | 78.7% | 110% | 90.7% | 83.8% | 78% | 9.35% (active) | 93.8%
COc1cc(/C=C/c2nc(Nc3ccc(S(=O)(=O)Nc4cc(C)on4)cc3)c3ccccc3n2)ccc1O | 72% | 73.3% | 60.7% | 58% | 93% | 83.6% | 45% | 95.2% | 55.9% | 42.1%
N#Cc1c(N)n2c(nc1=Nc1ccc([N+](=O)[O-])cc1)sc1cc(Cl)ccc12 | 99.4% | 84.3% | 89.4% | 75.2% | 148% | 90.7% | 85.2% | 102% | 83.6% | 93.4%
Cc1ccc(/C(=N\N=C(N)N)c2ccccc2)cc1 | 71.3% | 34.3% | 26.9% | 24.8% | 42.2% | 20.4% | 41.2% | 20.1% | 14% | 13.3%
CC(C)CCC[C@@H](C)[C@H]1CCC2C3=CCn4c(=O)ccc(=O)n4C3CC[C@@]21C (stereo not given in full) | -57.4% (active) | -82.2% (active) | -97.7% (active) | -88.5% (active) | -83.1% (active) | -95.1% (active) | -91.6% (active) | -94.8% (active) | -2.44% (active) | -23.6% (active)
O=c1oc2ccc(Cl)cc2cc1-c1cs/c(=N/N=C\c2ccc(Cl)cc2)n1/N=C/c1ccc(Cl)cc1 | 92.6% | 107% | 94% | 90.1% | 99.4% | 112% | 110% | 83.9% | 104% | 93.8%
Nc1c(-c2nc3ccc(Br)cc3c(=O)[nH]2)nnn1-c1ccccc1 | 94.6% | 101% | 95.5% | 106% | 84.3% | 71.6% | 103% | 87.4% | 93.3% | 85.1%
COC(=O)Nc1nc2ccc(C(=O)C3CC3)cc2[nH]1 | 27.9% | 32.7% | 19.7% | 6.33% (active) | 35.5% | 37.1% | 27.1% | 6.47% (active) | -22.3% (active) | -16% (active)
COc1cc(C2C=C(c3cccc(NC(C)=O)c3)Nc3ncnn32)cc(OC)c1OC (stereo not given) | 64.9% | 37.2% | 32.9% | 59.6% | 4.84% (active) | 52.8% | -10.6% (active) | 1.13% (active) | 11.5% | 9.75% (active)
CN(C)c1ccc(/C=N/NC(=O)COc2cc(=O)n(C)c3ccccc23)cc1 | 111% | 103% | 99.5% | 71.7% | 119% | 90.6% | 83.7% | 104% | 106% | 104%
O=C1C=CC(=Nc2cc(Br)c(O)c(Br)c2)C=C1 | 65.2% | 90.7% | 78.7% | 56.3% | 93.8% | 68.4% | 82.8% | 97.2% | 7.46% (active) | -28.9% (active)
COc1cc(C(=O)Nc2cc(O)c(CC=C(C)C)c(O)c2)cc2c1O[C@]1(C)CC[C@@H](O)C(C)(C)[C@H]1C2 | 12.9% | 36.6% | 64.6% | -1.4% (active) | 33.2% | 26.4% | 9.89% (active) | 16.7% | 2.18% (active) | -15.7% (active)
